Consider 25 molecules from article PMC9911399, “Two distinct binding modes provide the RNA-binding protein RbFox with extraordinary sequence specificity”.

Where a chain is given by its changes, count along the chain named. Whole data set: some 16,000 sequences, median “ka relative to ugcaugu” near 0.0091, cut for the highest 2% near 0.032. Many of the other results were omitted from the sample, so the highest values are more common in it than they were.

T1: RBFOX1 RRM (Homo sapiens, UniProt Q9NWB1 109-208)
T1 sequence: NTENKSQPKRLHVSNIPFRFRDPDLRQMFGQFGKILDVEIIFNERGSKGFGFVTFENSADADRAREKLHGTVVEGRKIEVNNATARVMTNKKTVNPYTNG

B1: AUAGGCC (DNA:RNA)
RNA: GGGAGACCGGAAUUCAGAUUGUCCAUAGGCCUUAAAUCCCGUCGUAGCCACCA
DNA 1: CAATCTGAATTCCGGTCTCCC
DNA 2: TGGTGGCTACGACGGGATT
B2: CCAGAGA (DNA:RNA)
RNA: B1 RNA with A25C, U26C, G29A, C30G, C31A
DNA 1: CAATCTGAATTCCGGTCTCCC
DNA 2: TGGTGGCTACGACGGGATT
B3: CUCCCAU (DNA:RNA)
RNA: B1 RNA with A25C, A27C, G28C, G29C, C30A, C31U
DNA 1: CAATCTGAATTCCGGTCTCCC
DNA 2: TGGTGGCTACGACGGGATT
B4: UUUCACC (DNA:RNA)
RNA: B1 RNA with A25U, A27U, G28C, G29A
DNA 1: CAATCTGAATTCCGGTCTCCC
DNA 2: TGGTGGCTACGACGGGATT
B5: GUAAUGA (DNA:RNA)
RNA: B1 RNA with A25G, G28A, G29U, C30G, C31A
DNA 1: CAATCTGAATTCCGGTCTCCC
DNA 2: TGGTGGCTACGACGGGATT
B6: GAAAUGA (DNA:RNA)
RNA: B1 RNA with A25G, U26A, G28A, G29U, C30G, C31A
DNA 1: CAATCTGAATTCCGGTCTCCC
DNA 2: TGGTGGCTACGACGGGATT
B7: GGAUGAA (DNA:RNA)
RNA: B1 RNA with A25G, U26G, G28U, C30A, C31A
DNA 1: CAATCTGAATTCCGGTCTCCC
DNA 2: TGGTGGCTACGACGGGATT
B8: GGAAUGA (DNA:RNA)
RNA: B1 RNA with A25G, U26G, G28A, G29U, C30G, C31A
DNA 1: CAATCTGAATTCCGGTCTCCC
DNA 2: TGGTGGCTACGACGGGATT
B9: CGGAUGA (DNA:RNA)
RNA: GGGAGACCGGAAUUCAGAUUGUCCCGGAUGAUUAAAUCCCGUCGUAGCCACCA
DNA 1: CAATCTGAATTCCGGTCTCCC
DNA 2: TGGTGGCTACGACGGGATT
B10: GGGAUGA (DNA:RNA)
RNA: B9 RNA with C25G
DNA 1: CAATCTGAATTCCGGTCTCCC
DNA 2: TGGTGGCTACGACGGGATT
B11: UCACGAG (DNA:RNA)
RNA: B1 RNA with A25U, U26C, G28C, C30A, C31G
DNA 1: CAATCTGAATTCCGGTCTCCC
DNA 2: TGGTGGCTACGACGGGATT
B12: GCGUGGA (DNA:RNA)
RNA: B9 RNA with C25G, G26C, A28U, U29G
DNA 1: CAATCTGAATTCCGGTCTCCC
DNA 2: TGGTGGCTACGACGGGATT
B13: GGAAGUG (DNA:RNA)
RNA: B1 RNA with A25G, U26G, G28A, C30U, C31G
DNA 1: CAATCTGAATTCCGGTCTCCC
DNA 2: TGGTGGCTACGACGGGATT
B14: UGGCAGA (DNA:RNA)
RNA: B9 RNA with C25U, A28C, U29A
DNA 1: CAATCTGAATTCCGGTCTCCC
DNA 2: TGGTGGCTACGACGGGATT
B15: UGGCACC (DNA:RNA)
RNA: B1 RNA with A25U, U26G, A27G, G28C, G29A
DNA 1: CAATCTGAATTCCGGTCTCCC
DNA 2: TGGTGGCTACGACGGGATT
B16: ACGUCGU (DNA:RNA)
RNA: B9 RNA with C25A, G26C, A28U, U29C, A31U
DNA 1: CAATCTGAATTCCGGTCTCCC
DNA 2: TGGTGGCTACGACGGGATT
B17: AGGCACC (DNA:RNA)
RNA: B1 RNA with U26G, A27G, G28C, G29A
DNA 1: CAATCTGAATTCCGGTCTCCC
DNA 2: TGGTGGCTACGACGGGATT
B18: GGGCACG (DNA:RNA)
RNA: B9 RNA with C25G, A28C, U29A, G30C, A31G
DNA 1: CAATCTGAATTCCGGTCTCCC
DNA 2: TGGTGGCTACGACGGGATT
B19: ACCACGU (DNA:RNA)
RNA: B9 RNA with C25A, G26C, G27C, U29C, A31U
DNA 1: CAATCTGAATTCCGGTCTCCC
DNA 2: TGGTGGCTACGACGGGATT
B20: GGGCACC (DNA:RNA)
RNA: B1 RNA with A25G, U26G, A27G, G28C, G29A
DNA 1: CAATCTGAATTCCGGTCTCCC
DNA 2: TGGTGGCTACGACGGGATT
B21: GGCACGU (DNA:RNA)
RNA: B9 RNA with C25G, G27C, U29C, A31U
DNA 1: CAATCTGAATTCCGGTCTCCC
DNA 2: TGGTGGCTACGACGGGATT
B22: GGGGCAC (DNA:RNA)
RNA: B1 RNA with A25G, U26G, A27G, G29C, C30A
DNA 1: CAATCTGAATTCCGGTCTCCC
DNA 2: TGGTGGCTACGACGGGATT
B23: UGGCACG (DNA:RNA)
RNA: B9 RNA with C25U, A28C, U29A, G30C, A31G
DNA 1: CAATCTGAATTCCGGTCTCCC
DNA 2: TGGTGGCTACGACGGGATT
B24: AGGCACG (DNA:RNA)
RNA: B1 RNA with U26G, A27G, G28C, G29A, C31G
DNA 1: CAATCTGAATTCCGGTCTCCC
DNA 2: TGGTGGCTACGACGGGATT
B25: AGCCACG (DNA:RNA)
RNA: B1 RNA with U26G, A27C, G28C, G29A, C31G
DNA 1: CAATCTGAATTCCGGTCTCCC
DNA 2: TGGTGGCTACGACGGGATT

The assay has as its target T1, RBFOX1 RRM. The experiment in a line: EMSA; HiTS-Eq, 1 nM pool, 10 min; buffer printed only for the single-RNA assays: 10 mM Tris pH 7.5, 150 mM NaCl, 3.4 mM EDTA, 0.001% NP-40, 30 C. Conditions: tags: His6 N-terminal (pET28a); label: 5' 32P. Put shortly:
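Purified RbFox RRM, wild type or mutant, was incubated for 10 min in 50 µL with 1 nM of a 5′-radiolabelled RNA pool carrying 7 randomized nucleotides, whose flanks were annealed to DNA oligonucleotides, over a series of increasing protein concentrations. Unbound RNA was resolved on 8% native PAGE, cut out, reverse-transcribed, barcoded by PCR and sequenced on an Illumina HiSeq 2500. Relative association constants were derived from changes in read counts for each RNA species versus the control reaction and normalised to the cognate motif.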
(A gel shift assay detects complexes by their altered migration in electrophoresis.)
As to B1, the binding signal is 0.0113 KA relative to UGCAUGU.

Take B2: the binding signal is 0.0103 KA relative to UGCAUGU.

With B3, the binding signal is 0.00325 KA relative to UGCAUGU.

On to B4, for which the binding signal is 0.00771 KA relative to UGCAUGU.

In the case of B5, the binding signal is 0.0136 KA relative to UGCAUGU.

Regarding B6, the binding signal is 0.0134 KA relative to UGCAUGU.

As to B7, the binding signal is 0.0174 KA relative to UGCAUGU.

Turning to B8, the binding signal is 0.0487 KA relative to UGCAUGU.

B9: the binding signal was 0.0221 KA relative to UGCAUGU.

Consider B10, for which the binding signal was 0.0379 KA relative to UGCAUGU.

B11: the binding signal is 0.0108 KA relative to UGCAUGU.

As to B12, the binding signal is 0.0179 KA relative to UGCAUGU.

Turning to B13, the binding signal was 0.0211 KA relative to UGCAUGU.

Take B14: the binding signal is 0.0265 KA relative to UGCAUGU.

Take B15: the binding signal was 0.0134 KA relative to UGCAUGU.

B16: the binding signal was 0.00803 KA relative to UGCAUGU.

For B17, the binding signal was 0.00933 KA relative to UGCAUGU.

Take B18: the binding signal was 0.0317 KA relative to UGCAUGU.

Regarding B19, the binding signal is 0.00412 KA relative to UGCAUGU.

For the molecule B20, the binding signal is 0.0223 KA relative to UGCAUGU.

As for B21, the binding signal is 0.0321 KA relative to UGCAUGU.

On to B22, for which the binding signal is 0.0252 KA relative to UGCAUGU.

B23: the binding signal was 0.0541 KA relative to UGCAUGU.

Consider B24, for which the binding signal is 0.0414 KA relative to UGCAUGU.

In the case of B25, the binding signal was 0.00567 KA relative to UGCAUGU.
